The values that follow come from PubChem BioAssay (NCATS).

Molecules are shown by their SMILES. Several values for one entry are separate records, joined by “and”; a condition that tells them apart may be missing. Identical values can stand only once. Results filed as inconclusive are left out. Activity calls are given as the source filed them. Unless noted, calls follow the shape of the dose curve; as a rule, active = well fitted curve in the direction sought with a large enough effect; inconclusive = small, poorly fitted or top-dose-only effect, or another doubt; inactive = no such curve, though single readings can be large; an effect the other way counts as inactive or inconclusive.

Experiment [1] in a line: AP1 Signaling Pathway (AID 357; active = well fitted curve in either direction with a large enough effect, not every such curve was filed as active;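 also: ME-180 reporter cells stimulated with EGF at its EC50 level; % is scaled to controls: 0 for no effect and ±100 for the full control effect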). The note with it: ME-180 AP-1-bla reporter, EGF-induced, beta-lactamase ratio, 5 h. The essentials:
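A ratiometric CCF4 readout (405 nm excitation; 460 and 530 nm emission) quantified AP-1-driven beta-lactamase in ME-180 cells after 5 h with compound and EC50 EGF; AC50 values were derived for activators and inhibitors.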

For experiment [2], the target named is Cytochrome P450 1A2 (Homo sapiens) (UniProt P05177). Description: p450-cyp1a2 (AID 410; calls by dose curve;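 also: -100% = full effect of reference inhibitor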). Conditions: recombinant CYP1A2, luciferin-ME demethylation, luminescence; series mostly up to 57 µM. The essentials:
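Luminescent readout of luciferin formed from Luciferin-ME by human CYP1A2; data normalized against complete inhibition by 57 uM furafylline. Enzyme 20nM, substrate 100uM at Km, 100mM KPO4 buffer, 60 min reaction at room temperature.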

Experiment [3] can be described thus: NFAT Signaling Pathway (AID 444; active = well fitted curve in either direction with a large enough effect, not every such curve was filed as active;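 also: carbachol stimulus at about its EC50 of 1 µM final; % is scaled to controls: 0 for no effect and ±100 for the full control effect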). Conditions: Jurkat NFAT-bla M1, carbachol, beta-lactamase ratio, 5 h. The method in brief: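 Jurkat cells with NFAT-driven β-lactamase reporter and co-expressed M1 receptor, stimulated with carbachol (final 1 uM, ~EC50), compound titration, 5 h at 37 °C. CCF4 loaded 1 h at RT; 460/530 nm ratio gave %activity and AC50.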
Experiment [4] can be described thus: Stat Signaling Pathway (AID 446; active = well fitted curve in either direction with a large enough effect, not every such curve was filed as active;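 also: ME-180 cervical cancer cells given 40 pM IL-6 alongside compound; SIE-controlled beta-lactamase reporter measured as 460/530 nm FRET emission ratio; % is scaled to controls: 0 for no effect and ±100 for the full control effect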). Conditions: ME-180 SIE beta-lactamase reporter, IL-6 stimulated, 5 h. The method in brief: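 Screening format detects activators and inhibitors alike: ME-180 SIE-bla cells stimulated at 40 pM IL-6 for 5 hrs with compound, then dual-emission beta-lactamase read at 405 nm excitation.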
Experiment [5] addresses Glucocorticoid receptor (Homo sapiens) (UniProt P04150). Description: GR-GFP Redistribution (AID 450;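 active = compounds whose dose series gives a full or clear partial fitted curve of increased nuclear translocation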; also: potency is read from the fitted curve at half-maximal effect). Conditions: U2OS GR-GFP nuclear translocation, laser cytometry, 2 h.
For experiment [6] the target is unchanged. Description: GR-EFC Redistribution (AID 451; calls by dose curve; also: potency is read from the fitted curve at half-maximal effect). The note with it: CHO-K1 GR-EFC translocation, beta-gal luminescence, 2 h. The essentials: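 CHO-K1 cells expressing nuclear EA and GR-ED fragments of b-gal; compounds titrated up to 46 uM final, 2 h at 37 C. GR nuclear translocation read as complemented b-gal luminescence after 1 h RT detection.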
Experiment [7] has as its target Mitogen-activated protein kinase 10 (Mus musculus) (UniProt Q61831). Description: JNK3 AlphaScreen Assay (AID 530; active = well fitted curve in either direction with a large enough effect, not every such curve was filed as active;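 also: kinase came from lysate of stimulated human HepG2 cells; signal reports phosphorylation of biotinylated GST-cJun 1-79 at Ser73 with 10 µM ATP; % is scaled to controls: 0 for no effect and ±100 for the full control effect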). The note with it: JNK3 lysate, c-Jun phosphorylation; series mostly up to 57.1 µM. The essentials: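 Pre-activated (IL-1β/TNFα) JNK3 in HepG2 lysates phosphorylates biotin-GST-cJun(1-79), 10 uM ATP; anti-phospho-cJun(Ser73) AlphaScreen read at room temperature, pH 7.6 Tris buffer. Compounds pre-incubated 15 min as titrations.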
Background: Alpha assays give light when donor and acceptor beads are brought close together.

The target of experiment [8] is 3',5'-cyclic-AMP phosphodiesterase 4B (Homo sapiens) (UniProt Q07343). Description: qHTS Assay for Inhibitors of PDE-IV (AID 607; active = well fitted activation curve with a large enough effect in the main read-out, with a control signal flat, not every such curve was filed as active; also: % of control where 0% means no effect). The note with it: HEK293 ACTOne CNG channel cells, membrane potential fluorescence; series mostly up to 22.9 µM. The method in brief:
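The readout is membrane depolarisation from a cAMP-sensing CNG channel, detected with a potential dye at ex 535/em 590. Cells were HEK293-derived (endogenous PDE-IV) at 1000 cells/well, titrated up to 22.9 uM final.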

Experiment [9] is described as follows: qHTS Assay for Identification of Small Molecule Agonists for Thrombopoietin (TPO) Signaling Pathway (AID 917). Also: % is scaled to controls: 0 for no effect and ±100 for the full control effect. Conditions: TPO signaling pathway reporter cells, agonist qHTS, stimulated with TPO at its EC50; series mostly up to 38.5 µM. The method in brief:
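Luminescence from a Glycoprotein IIb promoter–driven luciferase reporter served as read-out in murine Ba/F3 cells carrying the human TPO receptor. Cells, deprived of IL-3 overnight, received compounds with 26 pM TPO and were incubated 24 hrs at 37 C.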

Experiment [10] has as its target Pyruvate kinase (Leishmania mexicana) (UniProt Q27686). Description: qHTS Validation Assay for Inhibitors of Leishmania Mexicana Pyruvate Kinase (AID 945).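 Also: 0% = DMSO only neutral control wells.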 Conditions: purified L. mexicana pyruvate kinase, enzyme activity, E451W mutant enzyme; series mostly up to 57.5 µM. The method in brief:
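Read-out: luminescence from PKLight stop/detection reagent, data normalized to DMSO. Reaction: 0.2 nM E451W LmPYK, 0.5 mM PEP, 0.1 mM ADP, pH 7.2, 1 h room temperature.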

Experiment [11] addresses Pyruvate kinase PKM (Homo sapiens) (UniProt P14618). Description: qHTS Assay for Activators of Human Muscle Pyruvate Kinase (AID 954; active = well fitted curve in the direction sought with a large enough effect, not every such curve was filed as active;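 also: 0% = uninhibited enzyme and -100% = no enzyme or full thiadiazolimine inhibition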). The note with it: purified human muscle pyruvate kinase, luciferase-coupled luminescence, 1 h; series mostly up to 57.5 µM. The method in brief: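 Reaction: 0.1 nM purified PKM2 with 0.5 mM phosphoenolpyruvate and 0.1 mM ADP, room temperature, 1 h. Readout: luciferase-based ATP luminescence after stop reagent. Activators judged against a 0.3 nM enzyme column.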
For orientation: qHTS replaces the single test concentration by a dilution series.

In experiment [12] the target is alpha-glucosidase (Oryza sativa, rice) (UniProt Q653V4). Description: Counterscreen for Glucocerebrosidase Inhibitors: qHTS Assay for Rice alpha-Glucosidase at pH 5.0 (AID 997).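 Also: 0% = full activity with enzyme and -100% = basal without enzyme.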 The note with it: rice alpha-glucosidase enzyme activity; series mostly up to 76.9 µM. The essentials:
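Rice alpha-glucosidase (4 nM final) with 400 uM 4-methylumbelliferyl-alpha-D-glucopyranoside in citrate buffer pH 5.0, 20 min at room temperature, stopped at pH 10; fluorescence 365/440 nm, compounds 0.7 nM–77 uM, AC50 from Hill fits.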
(A counterscreen serves to expose hits that act by an unwanted route or on another target.)

Experiment [13] in a line: qHTS Assay for Lipid Storage Modulators (AID 1519; calls by dose curve). The note with it: Drosophila S3 cells, BODIPY lipid droplet/cell ratio, laser cytometry, cells loaded with oleic acid. The essentials: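 Cells seeded at 5,000 per well were treated with compounds over a concentration series and loaded with oleic acid (400 uM, as added). Lipid droplet fluorescence (488 nm excitation, 500-530 nm channel) was read by laser-scanning cytometry and normalized to 20 uM Triacsin C.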

The target of experiment [14] is Ubiquitin carboxyl-terminal hydrolase 1 (Homo sapiens) (UniProt O94782). Description: Inhibitors of USP1/UAF1: Pilot qHTS (AID 504865).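 Also: rhodamine fluorescence freed from ubiquitin-rhodamine substrate followed over time; top concentration of the series differs between compounds; % is scaled to controls: 0 for no effect and ±100 for the full control effect; nearly all actives have a fitted effect of over 35% in size.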 The note with it: purified USP1/UAF1, Ub-rhodamine cleavage fluorescence; series mostly up to 114 µM. The method in brief:
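In 50mM HEPES pH 7.8 containing 0.5mM EDTA, 1mM TCEP, 0.1 mg/ml BSA and 0.01% Tween-20, 1nM USP1/UAF1 is exposed to compound for 15 min, then Ub-Rho (150nM final) is added and fluorescence is read over time.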

The target of experiment [15] is DNA dC->dU-editing enzyme APOBEC-3G (Homo sapiens) (UniProt Q9HC16). Description: qHTS for inhibitors of Vif-A3G interactions: Validation (AID 588379). Also: 0% is about no effect. The note with it: Vif-A3G protein interaction assay; series mostly up to 46.1 µM. The method in brief:
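HeLa cells stably expressing Vif and A3G-eYFP, 700 cells/well, incubated overnight at 37 deg C, then exposed to compound overnight at 37 deg C. Inhibition of Vif-mediated degradation read as increased yellow fluorescence (Ex 488/Em 500-530) by laser-scanning cytometry.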

In experiment [16] the test system is Zika virus NS2B-NS3 protease. Description: Primary screen GU AMC qHTS for Zika virus inhibitors (AID 1347154).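 Also: 0% = no-inhibitor control and -100% = no-enzyme control; nearly all actives have a fitted effect of over 70% in size.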 Conditions: Zika NS2B-NS3 unlinked protease, AMC fluorogenic substrate; series mostly up to 54.1 µM. The essentials:
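Unlinked Zika NS2B hydrophilic domain–NS3 protease complex at 25 nM in 10 mM Tris-HCl pH 8.0, 0.01% Tween 20, with an AMC peptide substrate. Fluorescence change (340/450 nm) over 15 min at room temperature, normalized to controls, fitted to 4-parameter Hill.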

Experiment [17] can be described thus: Primary qHTS for small molecule stabilizers of the endoplasmic reticulum resident proteome: Secreted ER Calcium Modulated Protein (SERCaMP) assay (AID 1508630). Also: % is scaled to controls: 0 for no effect and ±100 for the full control effect. The note with it: SH-SY5Y GLuc-SERCaMP (Gaussia luciferase released on ER calcium loss) secretion, thapsigargin, luminescence; series mostly up to 38.4 µM. The essentials:
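GLuc-SERCaMP-expressing SH-SY5Y cells, pretreated 16 h with compound, are challenged with thapsigargin to empty ER calcium stores; after 4 h, coelenterazine is added directly to the medium and luminescence is imaged.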

Experiment [18] deals with Cytochrome P450 2C9 (Homo sapiens) (UniProt P11712). Description: qHTS Assay for Inhibitors and Substrates of Cytochrome P450 2C9 (AID 883). Also: % is scaled to controls: 0 for no effect and ±100 for the full control effect; nearly all actives have a fitted effect of over 60% in size. The note with it: recombinant CYP2C9, luciferin-H luminescence, 60 min; series mostly up to 57.1 µM. The essentials:
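10nM CYP2C9 + 100uM Luciferin-H (=KM), 25mM KPO4; cpd 10 min 37C; NADPH regen, 60 min 37C; stop/detect with P450 Glo-Buffer 20 min; luminescence. Norm. to 57uM sulphaphenazole as full inhibition.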

Experiment [19] concerns the target Cytochrome P450 2D6 (Homo sapiens) (UniProt P10635). Description: qHTS Assay for Inhibitors and Substrates of Cytochrome P450 2D6 (AID 891).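 Also: luciferin methyl ether substrate demethylated by CYP2D6 with NADPH regeneration; % is scaled to controls: 0 for no effect and ±100 for the full control effect; nearly all actives have a fitted effect of over 60% in size.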 The note with it: recombinant CYP2D6, luciferin-ME EGE luminescence; series mostly up to 57.1 µM. The method in brief:
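Human CYP2D6 (5 nM) with 30 uM Luciferin-ME EGE (at Km) in 100 mM KPO4, compound preincubated 10 min, then NADPH regeneration system for 60 min at room temperature. Luciferin read by luminescence; normalized to 1.43 uM quinidine.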

The mark [20] stands for this setting: measured here: cell count channel max response.
The mark [21] stands for this setting: measured here: lipid channel max response.

Chain of 3',5'-cyclic-AMP phosphodiesterase 4B (Homo sapiens) (Q07343 whole entry, looked up): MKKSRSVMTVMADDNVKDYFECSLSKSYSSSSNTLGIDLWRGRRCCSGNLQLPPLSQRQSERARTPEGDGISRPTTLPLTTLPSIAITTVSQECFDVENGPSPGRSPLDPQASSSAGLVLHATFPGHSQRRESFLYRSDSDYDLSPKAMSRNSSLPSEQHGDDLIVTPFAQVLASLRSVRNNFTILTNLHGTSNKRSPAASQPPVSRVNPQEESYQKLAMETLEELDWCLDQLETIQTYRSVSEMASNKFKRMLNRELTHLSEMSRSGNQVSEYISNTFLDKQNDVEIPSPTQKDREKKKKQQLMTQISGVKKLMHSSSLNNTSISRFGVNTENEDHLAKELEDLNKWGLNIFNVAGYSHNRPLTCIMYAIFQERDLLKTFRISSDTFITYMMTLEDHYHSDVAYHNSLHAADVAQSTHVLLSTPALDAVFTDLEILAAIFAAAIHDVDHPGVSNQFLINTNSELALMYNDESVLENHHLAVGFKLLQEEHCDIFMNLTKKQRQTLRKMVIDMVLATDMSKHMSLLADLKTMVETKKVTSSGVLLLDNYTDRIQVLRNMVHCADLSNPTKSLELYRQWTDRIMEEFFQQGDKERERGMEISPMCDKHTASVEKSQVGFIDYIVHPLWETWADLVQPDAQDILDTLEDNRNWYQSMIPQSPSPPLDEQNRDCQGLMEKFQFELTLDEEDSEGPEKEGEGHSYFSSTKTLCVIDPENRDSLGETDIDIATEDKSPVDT
Chain of Cytochrome P450 1A2 (Homo sapiens) (P05177 whole entry, looked up): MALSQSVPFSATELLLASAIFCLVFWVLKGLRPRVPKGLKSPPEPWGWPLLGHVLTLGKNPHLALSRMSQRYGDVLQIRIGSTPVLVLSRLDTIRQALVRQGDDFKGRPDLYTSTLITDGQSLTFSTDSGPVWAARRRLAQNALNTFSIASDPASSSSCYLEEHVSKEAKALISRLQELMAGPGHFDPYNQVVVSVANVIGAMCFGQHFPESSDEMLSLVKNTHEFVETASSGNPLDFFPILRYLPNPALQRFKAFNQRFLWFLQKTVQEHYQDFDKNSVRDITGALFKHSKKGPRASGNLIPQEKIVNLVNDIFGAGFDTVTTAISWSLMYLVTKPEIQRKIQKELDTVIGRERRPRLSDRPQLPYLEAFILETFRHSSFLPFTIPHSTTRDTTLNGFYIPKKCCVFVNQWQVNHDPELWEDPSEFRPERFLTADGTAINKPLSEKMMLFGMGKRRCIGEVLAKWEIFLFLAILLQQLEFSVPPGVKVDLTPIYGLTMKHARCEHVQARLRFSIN
Chain of Glucocorticoid receptor (Homo sapiens) (P04150 whole entry, looked up, the tested form may be a part): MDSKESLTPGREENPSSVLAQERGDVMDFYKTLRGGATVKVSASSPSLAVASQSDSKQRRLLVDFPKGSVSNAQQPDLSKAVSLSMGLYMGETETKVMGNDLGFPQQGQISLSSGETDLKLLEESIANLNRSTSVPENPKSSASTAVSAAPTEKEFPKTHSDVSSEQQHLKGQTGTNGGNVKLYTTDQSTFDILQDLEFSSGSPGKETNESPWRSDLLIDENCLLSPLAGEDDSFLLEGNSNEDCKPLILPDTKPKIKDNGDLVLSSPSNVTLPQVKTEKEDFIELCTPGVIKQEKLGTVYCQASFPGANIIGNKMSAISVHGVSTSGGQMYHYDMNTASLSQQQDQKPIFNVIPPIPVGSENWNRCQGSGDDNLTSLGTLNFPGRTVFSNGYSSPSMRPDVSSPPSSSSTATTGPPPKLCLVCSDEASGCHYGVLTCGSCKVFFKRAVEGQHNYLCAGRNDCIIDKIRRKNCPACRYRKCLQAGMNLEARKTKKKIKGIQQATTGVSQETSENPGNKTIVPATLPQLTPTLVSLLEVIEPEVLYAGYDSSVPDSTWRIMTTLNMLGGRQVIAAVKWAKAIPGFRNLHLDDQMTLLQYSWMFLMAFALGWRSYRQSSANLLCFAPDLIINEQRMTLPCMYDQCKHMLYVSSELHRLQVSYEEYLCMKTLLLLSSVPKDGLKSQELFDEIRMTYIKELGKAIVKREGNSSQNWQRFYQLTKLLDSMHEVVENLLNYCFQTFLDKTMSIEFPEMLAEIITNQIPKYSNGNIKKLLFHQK
Chain of DNA dC->dU-editing enzyme APOBEC-3G (Homo sapiens) (Q9HC16 whole entry, looked up): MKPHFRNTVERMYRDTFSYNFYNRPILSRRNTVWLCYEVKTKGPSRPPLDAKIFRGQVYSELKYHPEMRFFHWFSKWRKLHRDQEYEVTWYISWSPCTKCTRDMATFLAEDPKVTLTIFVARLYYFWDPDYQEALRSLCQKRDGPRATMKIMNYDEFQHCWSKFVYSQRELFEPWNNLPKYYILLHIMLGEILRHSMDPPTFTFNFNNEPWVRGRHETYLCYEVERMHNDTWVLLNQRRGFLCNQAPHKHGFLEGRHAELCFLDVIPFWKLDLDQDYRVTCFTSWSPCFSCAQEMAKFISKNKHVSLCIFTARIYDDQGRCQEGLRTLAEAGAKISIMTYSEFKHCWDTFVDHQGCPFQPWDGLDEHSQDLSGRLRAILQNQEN
Chain of Ubiquitin carboxyl-terminal hydrolase 1 (Homo sapiens) (O94782 whole entry, looked up): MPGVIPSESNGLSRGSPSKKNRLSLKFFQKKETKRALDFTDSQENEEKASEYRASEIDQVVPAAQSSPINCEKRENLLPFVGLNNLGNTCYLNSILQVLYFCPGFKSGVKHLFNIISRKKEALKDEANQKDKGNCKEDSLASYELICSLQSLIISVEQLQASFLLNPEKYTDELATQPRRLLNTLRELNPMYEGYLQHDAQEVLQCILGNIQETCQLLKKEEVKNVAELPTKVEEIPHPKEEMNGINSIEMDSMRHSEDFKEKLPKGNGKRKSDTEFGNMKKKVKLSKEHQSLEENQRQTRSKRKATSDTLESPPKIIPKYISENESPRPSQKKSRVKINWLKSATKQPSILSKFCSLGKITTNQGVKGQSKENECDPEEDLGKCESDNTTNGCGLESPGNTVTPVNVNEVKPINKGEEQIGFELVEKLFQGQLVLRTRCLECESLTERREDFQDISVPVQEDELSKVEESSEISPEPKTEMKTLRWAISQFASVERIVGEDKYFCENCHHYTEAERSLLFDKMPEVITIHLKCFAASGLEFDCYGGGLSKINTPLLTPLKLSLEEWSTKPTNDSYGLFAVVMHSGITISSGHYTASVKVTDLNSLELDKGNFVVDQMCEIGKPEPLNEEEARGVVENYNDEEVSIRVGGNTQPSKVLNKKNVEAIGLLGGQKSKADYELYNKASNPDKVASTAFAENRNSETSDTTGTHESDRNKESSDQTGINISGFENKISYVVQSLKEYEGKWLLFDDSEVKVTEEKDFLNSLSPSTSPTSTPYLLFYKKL
Chain of Pyruvate kinase PKM (Homo sapiens) (P14618 whole entry, looked up): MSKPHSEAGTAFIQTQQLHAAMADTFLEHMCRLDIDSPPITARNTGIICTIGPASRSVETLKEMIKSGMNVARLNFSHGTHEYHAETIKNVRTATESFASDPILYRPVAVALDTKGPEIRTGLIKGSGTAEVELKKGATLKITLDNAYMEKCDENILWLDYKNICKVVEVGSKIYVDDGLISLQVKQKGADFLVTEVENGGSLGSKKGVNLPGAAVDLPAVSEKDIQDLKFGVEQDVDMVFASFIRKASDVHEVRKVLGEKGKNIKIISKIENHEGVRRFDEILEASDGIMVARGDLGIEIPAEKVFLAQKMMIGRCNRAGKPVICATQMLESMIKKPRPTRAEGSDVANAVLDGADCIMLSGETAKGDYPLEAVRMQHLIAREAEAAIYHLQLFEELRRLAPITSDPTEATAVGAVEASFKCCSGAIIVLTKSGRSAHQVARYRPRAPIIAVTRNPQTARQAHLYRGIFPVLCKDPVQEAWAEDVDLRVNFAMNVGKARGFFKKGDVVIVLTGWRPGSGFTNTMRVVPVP
Chain of Pyruvate kinase (Leishmania mexicana) (Q27686 2-499 E452W): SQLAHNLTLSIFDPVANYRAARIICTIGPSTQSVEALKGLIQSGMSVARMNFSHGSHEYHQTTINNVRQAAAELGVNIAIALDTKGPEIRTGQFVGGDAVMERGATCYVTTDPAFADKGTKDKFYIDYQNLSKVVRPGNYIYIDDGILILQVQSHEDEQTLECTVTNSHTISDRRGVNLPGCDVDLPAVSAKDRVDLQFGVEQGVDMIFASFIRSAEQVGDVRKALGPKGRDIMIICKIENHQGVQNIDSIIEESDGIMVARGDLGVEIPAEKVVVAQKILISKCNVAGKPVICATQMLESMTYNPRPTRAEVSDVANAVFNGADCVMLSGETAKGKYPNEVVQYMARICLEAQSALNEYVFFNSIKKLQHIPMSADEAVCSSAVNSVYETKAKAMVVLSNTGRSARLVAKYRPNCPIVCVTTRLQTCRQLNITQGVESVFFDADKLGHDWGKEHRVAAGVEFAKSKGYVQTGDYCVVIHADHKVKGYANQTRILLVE
Chain of Cytochrome P450 2C9 (Homo sapiens) (P11712 whole entry, looked up): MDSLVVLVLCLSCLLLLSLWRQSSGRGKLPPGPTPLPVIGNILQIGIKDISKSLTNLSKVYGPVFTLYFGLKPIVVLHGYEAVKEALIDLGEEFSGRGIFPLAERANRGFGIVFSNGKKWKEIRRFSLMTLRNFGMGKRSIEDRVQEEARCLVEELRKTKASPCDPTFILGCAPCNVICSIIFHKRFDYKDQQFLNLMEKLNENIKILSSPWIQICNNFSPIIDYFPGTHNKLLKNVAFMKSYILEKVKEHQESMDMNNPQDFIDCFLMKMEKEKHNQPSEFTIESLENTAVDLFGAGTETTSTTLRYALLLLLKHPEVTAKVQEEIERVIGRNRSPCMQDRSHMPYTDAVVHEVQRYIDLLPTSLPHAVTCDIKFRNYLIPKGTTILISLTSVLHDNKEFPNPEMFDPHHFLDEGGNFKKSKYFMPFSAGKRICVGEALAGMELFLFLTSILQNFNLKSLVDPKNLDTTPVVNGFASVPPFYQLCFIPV

Take `CC(C)NC[C@H](O)c1ccc(NS(C)(=O)=O)cc1`: the activity change, negative = inhibition was -5.04% (inactive) in [1] (at 17.2 µM (top of the series)); -0.189% (inactive) in experiment [1] (at 38 µM (top of the series)); -7.39% (inactive) in [3] (at 38 µM (top of the series)); -2.05% (inactive) in [13] (at 25.7 µM (top of the series)); -2.56% (inactive) in [13] (at 57.5 µM (top of the series)). The Potency result in experiment [2], in [7], in experiment [8], in experiment [9], in [10] and in experiment [14] was “inactive” throughout. Besides, the Potency entry in experiment [15], in experiment [16] and in [17] was “inactive” throughout. Besides, the activity, negative = inhibition in experiment [4] (at 17.2 µM (top of the series)) was -2.38% (inactive); in [4] (at 38 µM (top of the series)) it was 2.96% (inactive). Moreover, the Potency is > 46 µM (inactive) and > 20.6 µM (inactive) in experiment [5]; > 46 µM (inactive) and > 20.6 µM (inactive) in experiment [6]. In addition, the call in [11] and in experiment [12] was inactive. The max response is -18.7% and 20.5% in [13] (setting [20]); -18.8% and 17.8% in [13] (setting [21]).
As to `CCCCCCCCC#CCC#CCC#CCCCC(=O)O`, the figures for the activity change, negative = inhibition in experiment [16] and in experiment [17] were 19.3% [at 6.83 µM] (inactive) and -14.3% [at 3.88 µM] (inactive), respectively.
As for `CNC(=S)NCCCCc1cnc[nH]1`, the Potency entry in experiment [16] and in experiment [17] was “inactive” in each case.
For `N[C@@H](Cn1c2c(c(=O)[nH]c1=O)CCC2)C(=O)O`, the Potency entry in [16] and in [17] was “inactive” in each case.
For `CCCCC[C@H](O)/C=C/[C@H]1C=CC(=O)[C@@H]1CCCCCCC(=O)O`, the activity change, negative = inhibition was 16.3% [at 6.83 µM] (inactive) in experiment [16] and -11.3% [at 3.88 µM] (inactive) in experiment [17].
Turning to `O=C1CC[C@H](N2C(=O)c3ccccc3C2=O)C(=O)N1`, the activity change, negative = inhibition was 0.427% (inactive) in experiment [1] (at 17.2 µM (top of the series)); -0.244% (inactive) in experiment [1] (at 38 µM (top of the series)); -1.74% (inactive) in experiment [3] (at 17.2 µM (top of the series)); -10.1% (inactive) in experiment [3] (at 38 µM (top of the series)); -1.97% (inactive) in experiment [13] (at 25.7 µM (top of the series)); -4.08% (inactive) in experiment [13] (at 57.5 µM (top of the series)). Moreover, the Potency result in experiment [2], in experiment [7], in experiment [8], in experiment [18], in [19] and in experiment [9] was “inactive” each time. The Potency result in [10], in experiment [14], in experiment [15], in [16] and in experiment [17] was “inactive” each time. Besides, the results for the activity, negative = inhibition in experiment [4] (at 17.2 µM (top of the series)) and in [4] (at 38 µM (top of the series)) were 3.42% (inactive) and -18.4% (inactive), respectively. The Potency in experiment [5] is > 46 µM (inactive) and > 20.6 µM (inactive); in [6], > 46 µM (inactive) and > 20.6 µM (inactive). Besides, the compound was classed as inactive in experiment [11] and in experiment [12]. Further, the max response was 11% and -21.2% in experiment [13] (setting [20]); 5.6% and -23.7% in [13] (setting [21]).
